Screens (PubChem BioAssay)
This is a sample that favours compounds with a hit; in the whole collection about 4% have one here.
ADAM10 inh: human ADAM10 inhibitors, primary screen, biochemical, QFRET, HTS | Disintegrin and metalloproteinase domain-containing protein 10 (Homo sapiens), O14672 | recombinant ADAM10, EDANS/DABCYL FRET peptide cleavage, 3 h | inhibition, % at 7 µM | 370,000 compounds, 0.62% hits | AID 720582, 2013;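 active = inhibition above a per-campaign cutoff equal to the mean of compounds falling between control-based bounds plus 3 SD, cut at about 20% in these data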;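 note: 0% = DMSO wells while the 100% control is not disclosed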
FAS TE block: FAS thioesterase domain inhibitors, primary screen, biochemical, fluorescence intensity, uHTS. 360,000 compounds, 0.67% hits. recombinant FAS-TE, OMFH fluorogenic substrate, fluorescence endpoint. inhibition, % at 15 µM;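 active = compounds whose normalised, plate-corrected inhibition of enzyme fluorescence in the single-dose primary screen is 50% or more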;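 note: 0% = DMSO with enzyme and 100% = substrate without enzyme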
NR3A LBD binder: binders of NR3A ligand-binding domain, primary screen, biophysical, differential scanning fluorimetry, uHTS; Glutamate receptor ionotropic, NMDA 3A (GRIN3A) ligand-binding domain; 340,000 compounds, 2.5% hits; NR3A LBD differential scanning fluorimetry, Tm shift; 0% = protein alone, 100% = glycine-bound protein; AID 1259313, 2017; Tm shift relative to glycine control, % at 25 µM;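 active = melting temperature shift of at least 10% of the positive control shift, at one fixed dose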
ADAM17 inh: ADAM17 inhibitors, primary screen, biochemical, QFRET. AID 720648, 2013. 370,000 compounds, 0.83% hits. Disintegrin and metalloproteinase domain-containing protein 17 (Homo sapiens), P78536. recombinant ADAM17, EDANS/DABCYL FRET peptide cleavage. inhibition, % at 6.95 µM;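 active = inhibition above the mean of compounds lying between control limits plus 3 SD, set per campaign, cut at about 8.5% in these data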;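 note: 0% = DMSO-only wells as the low control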
aDG glyco act: activators of alpha-DG glycosylation, primary screen, uHTS, Pro5-aDG cells, AlphaScreen; AID 624168, 2012; 360,000 compounds, 0.22% hits; activation, % at 10 µM; alpha-DG glycosylation AlphaScreen (IIH6); 0% Pro5, 100% B10-LARGE cell signal;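 active = activation of at least 8% versus controls, or a plate z-score of at least 8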;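 note: Pro5 are CHO cells carrying HIG-tagged alpha-DG that lacks glycosylation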
aDG conf: alpha-DG glycosylation enhancers, retest, confirmation, single concentration, Pro5-aDG cells; 600 compounds, 17% hits; shares compounds with aDG glyco act; activation, % at 10 µM (by protocol); IIH6 AlphaLISA; scaled to LARGE-overexpressing B10 cells as 100%; AID 651671, 2012;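 active = activation of at least 7% in one or more replicates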;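 note: cells exposed to compound for two days before detection; 0% = DMSO-treated Pro5 cells and 100% = DMSO-treated B10-LARGE cells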
Active calls of the source: *.

What do the screens show for `O=C(NNC(=O)C1CC(=O)N(c2ccc3c(c2)OCCO3)C1)c1ccc(F)cc1` (stereo not given)?
ADAM10 inh: -8.4; FAS TE block: -9.6; NR3A LBD binder: 0.5; ADAM17 inh: 1.2; aDG glyco act: 3.3*; aDG conf: 0.2

What do the screens show for `Cc1ccc(S(=O)(=O)N2C[C@@H](C)[C@]3(C2)[C@H](O)[C@H](OC(=O)Nc2c(C)noc2C)C[C@H]2C(=O)N(c4ccccc4)C(=O)[C@H]23)cc1`?
ADAM10 inh: 4.1; FAS TE block: -6.0; ADAM17 inh: -1.6; aDG glyco act: 1.3

Results for O=C(NCc1ccccc1)c1cc(C2CCCCN2C(=O)CCc2ccccc2)on1 (stereo not given) ?
ADAM10 inh: -1.2; FAS TE block: 5.6; ADAM17 inh: -1.4; aDG glyco act: -0.2

How did CCn1c(C)nc2cc(S(=O)(=O)C(F)(F)C(F)C(F)(F)F)ccc21 (stereo not given) do in these assays?
FAS TE block: -2.6; NR3A LBD binder: -1.6; aDG glyco act: 4.4*; aDG conf: 0.4

What do the screens show for `c1ccc2c(c1)C(=NCC1CCCO1)NC2=NCC1CCCO1` (stereo not given)?
ADAM10 inh: -4.2; FAS TE block: -3.4; NR3A LBD binder: -0.8; ADAM17 inh: -2.9; aDG glyco act: -0.1

What do the screens show for `Cc1cc2occ(CC(=O)NCc3cccs3)c2cc1C(C)C`?
ADAM10 inh: 15.3; FAS TE block: 4.7; NR3A LBD binder: -2.1; ADAM17 inh: -1.9; aDG glyco act: 0.0

Results for COc1cn(-c2ccccc2)nc1C(=O)Nc1ccc(C)cc1 ?
ADAM10 inh: -15.8; FAS TE block: 14.7; NR3A LBD binder: 0.5; ADAM17 inh: -2.7; aDG glyco act: -0.1

How did CN1CCC(CNC(=O)Nc2csc3ccccc23)CC1 do in these assays?
ADAM10 inh: -8.9; FAS TE block: -5.9; NR3A LBD binder: 1.3; ADAM17 inh: -2.9; aDG glyco act: 0.2

Results for Fc1cc(Cl)ccc1NC(=S)NCCN1CCOCC1 ?
ADAM10 inh: 6.6; FAS TE block: -3.4; NR3A LBD binder: -0.7; ADAM17 inh: -2.3; aDG glyco act: 5.3*; aDG conf: -1.2

What do the screens show for `Cc1ccc(N/N=C(\C#N)C(=N)N2CCCCC2)cc1`?
ADAM10 inh: 0.7; FAS TE block: -3.5; NR3A LBD binder: 1.5; ADAM17 inh: 1.5; aDG glyco act: -0.1

Results for CCn1c2c(c(=N)c3ccccc31)CCC2 ?
ADAM10 inh: -9.9; FAS TE block: -7.6; NR3A LBD binder: 0.0; ADAM17 inh: -8.8; aDG glyco act: 3.4*; aDG conf: 0.1

What do the screens show for `COc1ccc(OCCN(C)CC(=O)Nc2ccccc2SC)cc1`?
ADAM10 inh: 1.9; FAS TE block: 8.2; NR3A LBD binder: -1.2; ADAM17 inh: 1.4; aDG glyco act: 0.0

What do the screens show for `COc1cc(-c2ccc(NC(=O)CN3CCC(C)CC3)c(OC)c2)ccc1NC(=O)CN1CCC(C)CC1`?
ADAM10 inh: 12.3; FAS TE block: 23.7; NR3A LBD binder: 0.3; ADAM17 inh: 0.7; aDG glyco act: 18.3*; aDG conf: 4.0*

How did CC1CCN(CCCNC(=O)c2ccc3c(=O)n(CCc4ccccc4)c(=O)[nH]c3c2)CC1 do in these assays?
ADAM10 inh: -70.3; FAS TE block: -1.6; NR3A LBD binder: 1.0; ADAM17 inh: -19.5; aDG glyco act: 0.9

How did C/C(=N\NC(=O)CNc1cccc2ccccc12)c1ccccc1 do in these assays?
ADAM10 inh: inactive; FAS TE block: 2.2; NR3A LBD binder: -1.2; ADAM17 inh: -154.8; aDG glyco act: -0.4

How did Cc1ccc(Cl)cc1NC(=O)COC(=O)CC1CC2CCC1C2 (stereo not given) do in these assays?
ADAM10 inh: 8.6; FAS TE block: 29.1; NR3A LBD binder: -11.8; ADAM17 inh: 2.0; aDG glyco act: 0.0

Results for O=C(COc1ccccc1Br)NCCC1=CCCCC1 ?
ADAM10 inh: -6.4; FAS TE block: 17.7; NR3A LBD binder: 3.3; ADAM17 inh: -3.0; aDG glyco act: 3.6*; aDG conf: -0.8

How did Cc1cc(Br)ccc1OCCCCNC(C)(C)C do in these assays?
ADAM10 inh: -1.6; FAS TE block: -3.6; NR3A LBD binder: -1.1; ADAM17 inh: -0.8; aDG glyco act: 4.3*; aDG conf: 7.2*

How did CCOc1ccc(N2CC(C(=O)N3CCN(c4ccccn4)CC3)CC2=O)cc1 (stereo not given) do in these assays?
ADAM10 inh: -25.9; FAS TE block: -9.6; NR3A LBD binder: -1.0; ADAM17 inh: -1.4; aDG glyco act: 10.5*; aDG conf: 10.3*

Results for c1ccc2c(-c3cc(C4CCNCC4)[nH]n3)cccc2c1 ?
ADAM10 inh: -0.9; FAS TE block: -1.9; NR3A LBD binder: -5.8; ADAM17 inh: -3.7; aDG glyco act: 13.9*; aDG conf: 6.4*

How did O=C1C(=O)N(CCS(=O)(=O)c2ccccc2)c2ccc(F)cc21 do in these assays?
ADAM10 inh: -8.4; FAS TE block: -2.0; NR3A LBD binder: -3.8; ADAM17 inh: -4.8; aDG glyco act: 7.6*; aDG conf: 5.4*

How did O=C1N[C@@H](Cc2ccccc2)COC(=O)[C@H](Cc2ccc(F)cc2)C/C=C\C[C@H]1CC(=O)N(CCO)Cc1ccccc1 do in these assays?
ADAM10 inh: 9.4; FAS TE block: 17.5; NR3A LBD binder: -10.8; ADAM17 inh: 3.9; aDG glyco act: 0.3

How did O=C(CSc1nnc(Cn2nnc3ccccc32)o1)N(Cc1ccc(Cl)cc1)c1ccccc1 do in these assays?
ADAM10 inh: 5.7; FAS TE block: 19.9; NR3A LBD binder: 0.9; ADAM17 inh: 3.1; aDG glyco act: 6.4*; aDG conf: -0.1

How did Cc1ccc(S(=O)(=O)c2nc(S(C)(=O)=O)sc2N2CCC(C(N)=O)CC2)cc1 do in these assays?
ADAM10 inh: -4.7; FAS TE block: -8.0; NR3A LBD binder: -1.9; ADAM17 inh: -1.8; aDG glyco act: -0.4

How did CCOC(=O)N1CCC(N2C(=O)c3ccc(C(=O)Nc4ccc(F)cc4F)cc3C2=O)CC1 do in these assays?
ADAM10 inh: -8.0; FAS TE block: -7.1; NR3A LBD binder: -1.1; ADAM17 inh: -2.7; aDG glyco act: 8.8*; aDG conf: -1.0

Results for COc1ccc(NC(=O)C2CC(=O)N=C(N)S2)cc1 (stereo not given) ?
ADAM10 inh: 2.3; FAS TE block: -4.6; NR3A LBD binder: 0.1; ADAM17 inh: -2.4; aDG glyco act: 11.6*; aDG conf: -0.9

How did CCN1CCN(c2ccc(NC(=O)COc3ccc(Cl)cc3C)cc2)CC1 do in these assays?
ADAM10 inh: -3.1; FAS TE block: 2.2; NR3A LBD binder: 1.7; ADAM17 inh: -1.4; aDG glyco act: 5.2*; aDG conf: 2.2
